In all, about 2,000 compounds went through this assay and about 110 (5.5%) showed an effect of 50% or more. Only a selection was taken, and strong results are over-represented in it overall.
Molecular target: Genome polyprotein (dengue virus type 2) (UniProt P29990)
[1] = Thailand/16681/1984, Concentration 25.0 uM, Number of replicates 1.0

`C[C@@H](NC(=O)OCc1ccccc1)C(=O)Nc1cccc(CN)c1` gave an inhibition (Thailand/16681/1984, Concentration 49.5 uM, Number of replicates 2.0, Standard deviation 1.8366578313187596 %) of -7.57% and an inhibition (Thailand/16681/1984, Concentration 198.0 uM, Number of replicates 2.0, Standard deviation 1.0835833369227144 %) of -9.56%.
`C[C@H](NC(=O)C1CCN(c2ccc(C=O)cc2)CC1)c1ccc(S(C)(=O)=O)cc1` showed an inhibition [1] of 12.5%.
`CCN(C(=O)C1CCN(c2ccc(C=O)cc2)CC1)[C@H]1CCOC(C)(C)C1` gave an inhibition [1] of 13%.
With `NCc1cccc(NC(=O)[C@@H](Cc2cccc(O)c2)NC(=O)OCc2ccccc2)c1` the inhibition (Thailand/16681/1984, Concentration 49.5 uM, Number of replicates 2.0, Standard deviation 2.8573642237031027 %) was -3.63%, the inhibition (Thailand/16681/1984, Concentration 99.01 uM, Number of replicates 2.0, Standard deviation 1.9175045904819328 %) was -3.65% and the inhibition (Thailand/16681/1984, Concentration 198.0 uM, Number of replicates 2.0, Standard deviation 1.9524208099559948 %) was -2.84%.
Work on `COc1cc(C(=O)N(C)C)nc(N2CCNCC2)n1` yielded an inhibition (Thailand/16681/1984, Concentration 49.5 uM, Number of replicates 2.0, Standard deviation 4.026406870890022 %) of -3.23%, an inhibition (Thailand/16681/1984, Concentration 99.01 uM, Number of replicates 2.0, Standard deviation 2.6098419358385048 %) of -4.25% and an inhibition (Thailand/16681/1984, Concentration 198.0 uM, Number of replicates 2.0, Standard deviation 2.250930669275132 %) of -2.7%.
For `CC(C)(C)OC(=O)N[C@H](C(=O)Nc1cccc(C(N)=O)c1)c1ccc(OCc2ccccc2)cc1`, the inhibition (Thailand/16681/1984, Concentration 49.5 uM, Number of replicates 2.0, Standard deviation 1.188000805409302 %) was 2.72%, the inhibition (Thailand/16681/1984, Concentration 99.01 uM, Number of replicates 2.0, Standard deviation 0.11203913598390365 %) was 5.59% and the inhibition (Thailand/16681/1984, Concentration 198.0 uM, Number of replicates 2.0, Standard deviation 0.9108004769909699 %) was 7.47%.
`CC(C)(C)OC(=O)N[C@H](C(=O)Nc1cccc(CN)c1)c1ccc(OCc2ccccc2)cc1` was tested, and the inhibition (Thailand/16681/1984, Concentration 49.5 uM, Number of replicates 2.0, Standard deviation 1.7551947166429631 %) was -1.9%, the inhibition (Thailand/16681/1984, Concentration 99.01 uM, Number of replicates 2.0, Standard deviation 0.05489981052071439 %) was 3.23% and the inhibition (Thailand/16681/1984, Concentration 198.0 uM, Number of replicates 2.0, Standard deviation 0.6374768156986698 %) was 15%.
Work on `CCCC[C@@H](NC(=O)OC(C)(C)C)C(=O)N[C@@H](C(=O)NCc1ccc(CN)cc1)c1ccc(OCc2ccccc2)cc1` yielded an inhibition (Thailand/16681/1984, Concentration 49.5 uM, Number of replicates 2.0, Standard deviation 1.8529777654117539 %) of 94%, an inhibition (Thailand/16681/1984, Concentration 99.01 uM, Number of replicates 2.0, Standard deviation 0.005880328304239935 %) of 100% and an inhibition (Thailand/16681/1984, Concentration 198.0 uM, Number of replicates 2.0, Standard deviation 0.014706215557209234 %) of 99.9%.
With `CCCC[C@H](NC(=O)OC(C)(C)C)C(=O)N[C@H](C(=O)NCc1ccc(C(N)=O)cc1)c1ccc(OCc2ccccc2)cc1` the inhibition (Thailand/16681/1984, Concentration 49.5 uM, Number of replicates 2.0, Standard deviation 0.5441055304446053 %) was -3.24%, the inhibition (Thailand/16681/1984, Concentration 99.01 uM, Number of replicates 2.0, Standard deviation 1.2410372194636528 %) was 12.6% and the inhibition (Thailand/16681/1984, Concentration 198.0 uM, Number of replicates 2.0, Standard deviation 0.08996362825826161 %) was 97.6%.
With `CC(C)(C)OC(=O)N[C@H](C(=O)Nc1ccc(CN)cc1)c1ccc(OCc2ccccc2)cc1` the inhibition (Thailand/16681/1984, Concentration 49.5 uM, Number of replicates 2.0, Standard deviation 0.7638001086987946 %) was -1.42%, the inhibition (Thailand/16681/1984, Concentration 99.01 uM, Number of replicates 2.0, Standard deviation 0.5692523211680847 %) was 0.423% and the inhibition (Thailand/16681/1984, Concentration 198.0 uM, Number of replicates 2.0, Standard deviation 0.3400589812244498 %) was 5.26%.
`Cc1cnccc1NC(=O)c1ccc2c(c1)COCC2` was tested, and the inhibition (Thailand/16681/1984, Concentration 49.5 uM, Number of replicates 2.0, Standard deviation 2.5121871293930202 %) was -1.99%, the inhibition (Thailand/16681/1984, Concentration 99.01 uM, Number of replicates 2.0, Standard deviation 1.8322256055090813 %) was -1.68% and the inhibition (Thailand/16681/1984, Concentration 198.0 uM, Number of replicates 2.0, Standard deviation 3.8354075529759903 %) was -1.51%.
`NCc1cccc(NC(=O)C2(NC(=O)OCc3ccccc3)CC(F)(F)C2)c1` was tested, and the inhibition (Thailand/16681/1984, Concentration 49.5 uM, Number of replicates 2.0, Standard deviation 2.2677200349668407 %) was -2.94%, the inhibition (Thailand/16681/1984, Concentration 99.01 uM, Number of replicates 2.0, Standard deviation 0.8839411333719474 %) was -2.06% and the inhibition (Thailand/16681/1984, Concentration 198.0 uM, Number of replicates 2.0, Standard deviation 0.8051076448684426 %) was -2.25%.
In the case of `Cc1cc(CO)c2cccc(Cc3ccccc3NC(=O)CN3CCOCC3)c2n1`, the inhibition (Thailand/16681/1984, Concentration 49.95 uM, Number of replicates 2.0, Standard deviation 1.5612707024702146 %) is reported as -2% and the inhibition (Thailand/16681/1984, Concentration 99.9 uM, Number of replicates 2.0, Standard deviation 0.4618038620708361 %) is reported as 3.39%.
Compound `COc1cc(Cc2cnc(N)c(C(F)F)c2)nc(N2CCNCC2)n1` has an inhibition (Thailand/16681/1984, Concentration 49.5 uM, Number of replicates 2.0, Standard deviation 0.44655669171298956 %) of 1.19%, an inhibition (Thailand/16681/1984, Concentration 99.01 uM, Number of replicates 2.0, Standard deviation 0.9500169394185984 %) of 3.1% and an inhibition (Thailand/16681/1984, Concentration 198.0 uM, Number of replicates 2.0, Standard deviation 0.4205436146652173 %) of 6.14%.
With `CCCOc1ccc([C@H](C)NC(=O)C2CCN(c3ccc(C=O)cc3)CC2)cc1` the inhibition [1] was 7.26%.
In the case of `COc1ccc(C[C@H]2c3cc(OC)c(OC)cc3CCN2C(=O)C2CCN(c3ccc(C=O)cc3)CC2)cc1OC`, the inhibition [1] is reported as 15.8%.
Compound `O=c1c(N2CC[C@H](CO)C2)nccn1C1CC1` has an inhibition (Thailand/16681/1984, Concentration 49.5 uM, Number of replicates 2.0, Standard deviation 2.4482264734756005 %) of 8.46%, an inhibition (Thailand/16681/1984, Concentration 99.01 uM, Number of replicates 2.0, Standard deviation 2.8900822321462307 %) of 18% and an inhibition (Thailand/16681/1984, Concentration 198.0 uM, Number of replicates 2.0, Standard deviation 2.1394185374850085 %) of 33.2%.
In the case of `CCn1c(=O)c(N2CC[C@@H](CO)C2)nc2ccccc21`, the inhibition (Thailand/16681/1984, Concentration 49.5 uM, Number of replicates 2.0, Standard deviation 0.8446781408235627 %) is reported as 16.3%, the inhibition (Thailand/16681/1984, Concentration 99.01 uM, Number of replicates 2.0, Standard deviation 1.6946189057395897 %) is reported as 33.2% and the inhibition (Thailand/16681/1984, Concentration 198.0 uM, Number of replicates 2.0, Standard deviation 1.3775046688444705 %) is reported as 53.9%.
With `CCn1ccnc(N2CC[C@@H](CO)C2)c1=O` the inhibition (Thailand/16681/1984, Concentration 49.5 uM, Number of replicates 2.0, Standard deviation 0.40547257598729775 %) was 8.04%, the inhibition (Thailand/16681/1984, Concentration 99.01 uM, Number of replicates 2.0, Standard deviation 0.38043701079703857 %) was 15.5% and the inhibition (Thailand/16681/1984, Concentration 198.0 uM, Number of replicates 2.0, Standard deviation 0.16218916526483432 %) was 28.5%.
Compound `C[C@H](NC(=O)C1CCN(c2ccc(C=O)cc2)CC1)C12CC3CC(CC(C3)C1)C2` has an inhibition [1] of 15%.
`CN(C(=O)C1CCN(c2ccc(C=O)cc2)CC1)[C@H]1CCN(Cc2ccccc2)C1` was tested, and the inhibition [1] was 13.8%.
Work on `Cc1nnc([C@H](C)n2cc(C3CCNCC3)c(C)n2)o1` yielded an inhibition (Thailand/16681/1984, Concentration 49.5 uM, Number of replicates 2.0, Standard deviation 23.401160981224884 %) of 6.09%, an inhibition (Thailand/16681/1984, Concentration 99.01 uM, Number of replicates 2.0, Standard deviation 17.471832455878243 %) of 11.7% and an inhibition (Thailand/16681/1984, Concentration 198.0 uM, Number of replicates 2.0, Standard deviation 4.4669335919131345 %) of -3.53%.
